Inconclusive results are not listed. Entries that show only a call come without a potency. Activity calls are given as the source filed them. Calls follow the shape of the dose curve; as a rule, active = well fitted inhibition curve with a large enough effect; inconclusive = small, poorly fitted or top-dose-only effect; inactive = flat fitted curve, though single readings scatter.

Potency data for 27 compounds are collected here from PubChem BioAssay (NCATS).
Potency is read from the fitted curve at half-maximal effect.

This assay deals with Ubiquitin carboxyl-terminal hydrolase 1 (Homo sapiens) (UniProt O94782). The assay is described as follows: Inhibitors of USP1/UAF1: Pilot qHTS (AID 504865). Also: nearly all actives have a fitted effect of over 35% in size. To be noted: purified USP1/UAF1, Ub-rhodamine cleavage fluorescence; series mostly up to 114 µM. The method in brief: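 USP1/UAF1 complex at 1 nM preincubated 15 min at room temperature with compound, then Ub-Rho substrate added at 150 nM final. Fluorescence (480/540 nm) read kinetically in 50 mM HEPES pH 7.8, 0.5 mM EDTA, 1 mM TCEP, 0.1 mg/ml BSA, 0.01% Tween-20.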
Chain of Ubiquitin carboxyl-terminal hydrolase 1 (Homo sapiens) (O94782 whole entry, looked up): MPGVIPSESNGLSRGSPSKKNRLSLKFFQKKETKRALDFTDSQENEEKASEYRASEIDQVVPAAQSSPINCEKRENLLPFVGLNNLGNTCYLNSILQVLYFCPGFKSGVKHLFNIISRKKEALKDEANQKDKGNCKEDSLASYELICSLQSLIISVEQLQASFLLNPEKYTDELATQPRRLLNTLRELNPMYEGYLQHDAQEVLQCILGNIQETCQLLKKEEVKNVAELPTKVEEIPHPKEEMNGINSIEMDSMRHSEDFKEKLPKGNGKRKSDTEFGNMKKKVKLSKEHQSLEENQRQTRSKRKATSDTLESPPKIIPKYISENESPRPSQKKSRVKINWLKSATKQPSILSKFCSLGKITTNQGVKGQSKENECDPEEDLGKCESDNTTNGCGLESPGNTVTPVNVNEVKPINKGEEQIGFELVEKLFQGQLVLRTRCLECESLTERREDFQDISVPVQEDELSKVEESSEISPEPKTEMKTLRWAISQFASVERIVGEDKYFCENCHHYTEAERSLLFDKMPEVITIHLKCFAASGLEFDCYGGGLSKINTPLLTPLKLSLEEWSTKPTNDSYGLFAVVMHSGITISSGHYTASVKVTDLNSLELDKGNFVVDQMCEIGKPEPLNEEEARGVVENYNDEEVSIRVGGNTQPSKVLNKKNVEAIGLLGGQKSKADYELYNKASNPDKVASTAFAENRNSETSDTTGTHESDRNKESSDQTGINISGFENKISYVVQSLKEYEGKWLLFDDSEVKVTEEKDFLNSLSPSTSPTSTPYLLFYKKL
(qHTS replaces the single test concentration by a dilution series.)
Consider `COc1cc(O)cc(O)c1`, for which the Potency result is “inactive”.

With `O=C(c1ccccc1)C(O)c1ccccc1` (configuration not stated), the Potency result is “inactive”.

For `CN1C(C)(C)CCCC1(C)C`, the Potency entry is “inactive”.

With `CCS(=O)(=O)CCn1c([N+](=O)[O-])cnc1C`, the Potency result is “inactive”.

As to `NS(=O)(=O)c1cc(-c2nn[nH]n2)c(NCc2cccs2)cc1Cl`, the Potency entry was “inactive”.

Consider `CC(N)CCCC(C)(C)O` (configuration not stated), for which the Potency entry was “inactive”.

Take `C[C@H]1COc2c(C3(N)CC3)c(F)cc3c(=O)c(C(=O)O)cn1c23`: the Potency entry is “inactive”.

Regarding `O=C(O)CCC(=O)O`, the Potency result is “inactive”.

`NC(=O)c1ccc([N+](=O)[O-])cc1Cl`: the Potency entry is “inactive”.

In the case of `COC(=O)c1cccnc1`, the Potency entry was “inactive”.

Consider `O=C(OOC(=O)c1ccccc1)c1ccccc1`, for which the Potency entry is “inactive”.

As for `CNCc1ccccc1`, the Potency result is “inactive”.

Regarding `CCCOC(=O)c1ccc(N)cc1`, the Potency result was “inactive”.

With `CCCCCC(C)N` (configuration not stated), the Potency result is “inactive”.

Turning to `OCC(O)CS` (configuration not stated), the Potency result is “inactive”.

Take `CCOC(N)=O`: the Potency result is “inactive”.

Regarding `CC(C)c1cc2c(cc1S(=O)(=O)O)[C@@]1(C)CCC[C@@](C)(C(=O)O)[C@@H]1CC2`, the Potency result is “inactive”.

Turning to `O=C(NCN1CCOCC1)c1cnccn1`, the Potency result was “inactive”.

For `O=C(O)Cn1c(C(=O)Nc2nc(-c3ccccc3Cl)cs2)cc2ccccc21`, the Potency was 79.4 µM (active).

For the compound `CCOc1cc(NC(C)=O)ccc1C(=O)OC`, the Potency result is “inactive”.

In the case of `CC(=O)Nc1ccc(C(=O)O)cc1`, the Potency entry was “inactive”.

`CCCCCCCCCCCCCCCCC(C(=O)O)C(O)(CC(=O)O)C(=O)O` (configuration not stated): the Potency is 22.4 µM (active).

With `Nc1ncnc(Nc2ccccc2)n1`, the Potency result was “inactive”.

In the case of `Cc1cc(-n2nc3ccc(Cl)cc3n2)c(O)c(C(C)(C)C)c1`, the Potency result is “inactive”.

`CC(=O)Oc1cccc(O)c1`: the Potency entry was “inactive”.

As for `FC(F)(F)C(Cl)Br` (configuration not stated), the Potency entry is “inactive”.

In the case of `O=C(O)Cc1cn(-c2ccccc2)nc1-c1ccc(Cl)cc1`, the Potency entry was “inactive”.
